Laboratory results published in PubChem BioAssay (EPA / NIEHS).
Active and inactive are the calls of the source. The calls were made as follows: active = hit-call score of the fitted dose curve at least 0.9, where 1 is the maximum; inactive = score below 0.9.

Columns and labels:
[1] = read-out: Macrophage colony-stimulating factor (MCSF), CSF1 (gene 1435); test: BSK_CASM3C_MCSF: BioMAP Diversity Plus: CASM3C Assay for Macrophage colony-stimulating factor (MCSF) Biomarker Activity (AID 2283044); settings: primary human coronary artery smooth muscle cells; actives raise or lower the signal;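 also: M-CSF protein amount quantified by ELISA after 24 h exposure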
[2] = read-out: Low-density lipoprotein receptor (LDLR), LDLR (gene 3949); test: BSK_CASM3C_LDLR: BioMAP Diversity Plus: CASM3C Assay for Low-density lipoprotein receptor (LDLR) Biomarker Activity (AID 2283045); settings: primary human coronary artery smooth muscle cells; actives raise or lower the signal;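 also: LDLR protein level on the cell surface quantified by ELISA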
[3] = read-out: Monocyte Chemoattractant Protein-1 (MCP1), CCL2 (gene 6347); test: BSK_CASM3C_MCP1: BioMAP Diversity Plus: CASM3C Assay for Monocyte Chemoattractant Protein-1 (MCP1) Biomarker Activity (AID 2283046); settings: primary human coronary artery smooth muscle cells; actives raise or lower the signal;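 also: MCP-1 level quantified by ELISA 24 h after dosing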
[4] = BSK_CASM3C_Proliferation: Cell Proliferation Assessment in the BioMAP Diversity Plus: CASM3C Assay (AID 2283047); settings: primary human coronary artery smooth muscle cells;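 also: sulforhodamine B total protein stain as relative cell number at 560 nm; sub-confluent cells exposed 48 h before staining; fitted both ways against DMSO so gain or loss of cell number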
[5] = read-out: Monokine induced gamma interferon (MIG), CXCL9 (gene 4283); test: BSK_CASM3C_MIG: BioMAP Diversity Plus: CASM3C Assay for Monokine induced gamma interferon (MIG) Biomarker Activity (AID 2283048); settings: primary human coronary artery smooth muscle cells; actives raise or lower the signal;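 also: MIG protein level measured by ELISA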
[6] = read-out: serum amyloid A (SAA), SAA1 (gene 6288); test: BSK_CASM3C_SAA: BioMAP Diversity Plus: CASM3C Assay for serum amyloid A (SAA) Biomarker Activity (AID 2283049); settings: primary human coronary artery smooth muscle cells; actives raise or lower the signal;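 also: SAA protein level quantified by ELISA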
[7] = BSK_CASM3C_SRB: Viability Assessment in the BioMAP Diversity Plus: CASM3C Assay (AID 2283050); settings: primary human coronary artery smooth muscle cells;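 also: total protein by SRB staining as cytotoxicity measure in parallel cultures; cells exposed to compound for 24 h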
[8] = read-out: Thrombomodulin, THBD (gene 7056); test: BSK_CASM3C_Thrombomodulin: BioMAP Diversity Plus: CASM3C Assay for Thrombomodulin Biomarker Activity (AID 2283051); settings: primary human coronary artery smooth muscle cells; actives raise or lower the signal;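 also: thrombomodulin protein level measured by ELISA 24 h after dosing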
[9] = read-out: Tissue Factor, F3 (gene 2152); test: BSK_CASM3C_TissueFactor: BioMAP Diversity Plus: CASM3C Assay for Tissue Factor Biomarker Activity (AID 2283052); settings: primary human coronary artery smooth muscle cells; actives raise or lower the signal;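 also: cell surface tissue factor protein level read by ELISA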
[10] = read-out: Interferon-gamma inducible Protein 10 (IP10), CXCL10 (gene 3627); test: BSK_hDFCGF_IP10: BioMAP Diversity Plus: hDFCGF Assay for Interferon-gamma inducible Protein 10 (IP10) Biomarker Activity (AID 2283053); settings: primary human foreskin fibroblasts; actives raise or lower the signal
Method in brief: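 Primary foreskin fibroblasts, human; 24 h compound exposure; IP-10 by ELISA; bidirectional fit vs DMSO.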

Measured: AC50

c1ccc2ccccc2c1
inactive: all assays above

CC(C)(C)c1cc(/C=C2\SC(N)=NC2=O)cc(C(C)(C)C)c1O
inactive: [9]
active: [1] 33.3 µM | [2] 29.1 µM | [3] 31.1 µM | [4] 29.1 µM | [5] 32 µM | [6] 31.6 µM | [7] 30.7 µM | [8] 0.507 µM | [10] 25.7 µM

COc1cccc([C@H](O)C2CCN(CCc3ccc(F)cc3)CC2)c1OC
inactive: all assays above

CC[C@@H]1C[C@H](N(Cc2cc(C(F)(F)F)cc(C(F)(F)F)c2)C(C)=O)c2cc(C(F)(F)F)ccc2N1C(=O)OC(C)C
active: [2] 1.22 µM | [4] 1.37 µM | [10] 1.22 µM
inactive: all other assays above

CN(C[C@@H](CC[N+]12CCC(C3CCCCC3)(CC1)CC2)c1ccc(Cl)c(Cl)c1)C(=O)c1cc(C(F)(F)F)cc(C(F)(F)F)c1
active: [1] 14.9 µM | [2] 14.3 µM | [3] 15.6 µM | [4] 9.26 µM | [5] 31.1 µM | [6] 18 µM | [7] 14.7 µM | [9] 20 µM | [10] 6.46 µM
inactive: [8]

O=C1c2ccccc2C(=O)N1CCc1noc(-c2ccc(CN3CCCCCC3)s2)n1
active: [2] 27.1 µM
inactive: all other assays above

CCN(CC)C(=O)c1cc(S(=O)(=O)Cc2ccccc2)c(N2CCC(c3ccccc3)CC2)cc1N(CC)CCN(C)C
active: [2] 0.138 µM | [4] 7.05 µM | [7] 27.1 µM | [9] 29.8 µM
inactive: all other assays above

CO[C@H]1/C=C/O[C@@]2(C)Oc3c(C)c(O)c4c(O)c(c(/C=N/N5CCN(C)CC5)c(O)c4c3C2=O)NC(=O)/C(C)=C\C=C\[C@H](C)[C@H](O)[C@@H](C)[C@@H](O)[C@@H](C)[C@H](OC(C)=O)[C@@H]1C
active: [4] 4.51 µM
inactive: all other assays above

CC(C)(O)c1ccc(CNC(=O)c2cccnc2Oc2ccc3nonc3c2)cc1
active: [6] 27.5 µM
inactive: all other assays above

c1ccc2n[nH]nc2c1
inactive: all assays above

O=C1CCC(C2CCCCC2)CC1
active: [10] 33.1 µM
inactive: all other assays above

CC1=CC(=O)/C(=C(/C)O)C(=O)O1
inactive: all assays above

O=CCCCC=O
active: [4] 23.5 µM | [8] 31.9 µM | [10] 34.9 µM
inactive: all other assays above

CC(O)CC(C)(C)O (stereo not given)
inactive: all assays above

CCCOC(=O)c1cc(O)c(O)c(O)c1
active: [4] 6.82 µM | [10] 20 µM
inactive: all other assays above

CCOC(=O)O[C@H](C)OC(=O)c1ccc2c(c1)cc(C(=O)NC1CCN(C(C)C)CC1)n2Cc1cc(-c2ccc(Cl)s2)on1
inactive: [2]
active: [1] 5.13 µM | [3] 7.49 µM | [4] 2.41 µM | [5] 9.34 µM | [6] 6.05 µM | [7] 6.15 µM | [8] 9.19 µM | [9] 7.43 µM | [10] 4.62 µM

Cc1oc2c(NC(=O)c3c(Cl)cccc3Cl)cccc2c1C(C)(C)O
active: [2] 15.6 µM | [4] 20 µM | [8] 26.5 µM | [9] 29.4 µM
inactive: all other assays above

NCc1cccc(C2CCN(C(=O)c3ccc(C#Cc4ccccc4F)o3)CC2)c1
inactive: [3] | [9]
active: [1] 28.4 µM | [2] 35.3 µM | [4] 22.3 µM | [5] 34 µM | [6] 27.7 µM | [7] 16 µM | [8] 4.76 µM | [10] 8.64 µM

Oc1ccc2ccccc2c1
inactive: all assays above

CCCCOC(=O)c1ccc(O)cc1
inactive: all assays above

Cc1cn([C@H]2C[C@H](N=[N+]=[N-])[C@@H](CO)O2)c(=O)[nH]c1=O
inactive: all assays above

Oc1ccccc1
inactive: all assays above

CCCCCCCCCCCO
active: [4] 33.5 µM | [10] 36.8 µM
inactive: all other assays above

CN1C(=O)N(c2ccccc2Br)Cc2cnc(Nc3ccc4c(c3)OCC(CO)O4)nc21 (stereo not given)
active: [1] 5.62 µM | [2] 37.8 µM | [3] 9.73 µM | [4] 1.27 µM | [5] 32.3 µM | [6] 5.98 µM | [7] 20 µM | [9] 0.952 µM | [10] 21.3 µM
inactive: [8]

CCCC(=O)OCCC(C)C
inactive: all assays above

OCCO
inactive: all assays above

CCO[Si](CCCNC(N)=O)(OCC)OCC
inactive: all assays above

CCCCOC(=O)CC(CC(=O)OCCCC)(OC(C)=O)C(=O)OCCCC
active: [6] 20 µM
inactive: all other assays above

O=C1O[C@H]([C@@H](O)CO)C(O)=C1O
inactive: all assays above

CC/C(=C(/CC)c1ccc(O)cc1)c1ccc(O)cc1
inactive: [1] | [5] | [8]
active: [2] 8.57 µM | [3] 0.345 µM | [4] 20 µM | [6] 33.7 µM | [7] 29.9 µM | [9] 11 µM | [10] 20 µM

O=C(O)Cc1cc(I)c(Oc2ccc(O)c(I)c2)c(I)c1
inactive: all assays above

O=C(OCCCCCCOC(=O)c1ccccc1)c1ccccc1
active: [8] 15.9 µM
inactive: all other assays above

COCC(C)OCC(C)OCC(C)O (stereo not given)
inactive: all assays above

CCCCCCCCCC(=O)O
inactive: all assays above

COc1ccc2cc(S(=O)(=O)N[C@H](CC(=O)N[C@H](Cc3ccc(CN4[C@H](C)CCC[C@@H]4C)cc3)C(=O)N(C)C(C)C)c3ccc4c(c3)OCO4)ccc2c1
active: [2] 0.966 µM | [4] 24.9 µM | [7] 19.1 µM | [8] 7.64 µM | [10] 30.4 µM
inactive: [1] | [3] | [5] | [6] | [9]

CCN(Cc1cccnc1)C(=O)c1cccc(Cl)c1[C@]1(C)C(=O)N(Cc2ccc(OC)cc2OC)c2ccc(Cl)cc21
active: [2] 1.39 µM | [4] 12.6 µM | [10] 7.05 µM
inactive: all other assays above

NC(=O)c1nc(-c2cccc(-c3cc(F)ccc3OCC(F)(F)C(F)(F)F)c2)n[nH]1
active: [4] 31.4 µM | [10] 35 µM
inactive: all other assays above

c1ccc(C[n+]2cccc3ccccc32)cc1
inactive: all assays above
